About 83,000 compounds went through this panel and 20% of them were active in at least one assay; those are over-represented in the sample as a whole.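 Interpretation: 100, growth as untreated; towards 0, rising growth inhibition; 0, no net growth; 0 to -100, cell death. Compounds scoring below 10 were considered active.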 A number with no mark means an inactive call. Calls of active or inactive are those of the source.
Tests used:
Assay in all cases: NCI-60 one-dose screen, 48 h (100 = growth as untreated, 0 = no growth, -100 = all killed)
Settings in all cases: 10 µM unless noted
[1] = system: SK-MEL-2 melanoma
[2] = system: EKVX NSCLC
[3] = system: SN12C renal
[4] = system: UO-31 renal
[5] = system: TK-10 renal
[6] = system: ACHN renal
[7] = system: CAKI-1 renal
[8] = system: A498 renal
[9] = system: CCRF-CEM leukemia
[10] = system: MOLT-4 leukemia
[11] = system: SR leukemia
[12] = system: OVCAR-8 ovarian
[13] = system: OVCAR-5 ovarian
[14] = system: OVCAR-4 ovarian
[15] = system: SK-OV-3 ovarian
[16] = system: IGROV1 ovarian
[17] = system: OVCAR-3 ovarian
[18] = system: HS 578T breast
[19] = system: NCI/ADR-RES ovarian

SMILES	growth [1]	growth [2]	growth [3]	growth [4]	growth [5] [%]	growth [6]	growth [7]	growth [8]	growth [9]	growth [10]	growth [11]	growth [12]	growth [13] [%]	growth [14] [%]	growth [15]	growth [16] [%]	growth [17]	growth [18]	growth [19]
O=c1c2cccc(Cl)c2sc2c(NCCCNCCO)nc3ccccc3c12	104%	53.9%	39.1%	12.5%	39.1	10.3%	-46.9% (active)	10.8%	-14.6% (active)	-40.3% (active)	-51.2% (active)	27%	62.5	11.1	53.2%	15.3	-7.4% (active)	20.3%	38.4%
CCOC(=O)Nc1ccc(-c2nc(-c3cccc(OC)c3)c(-c3ccnc(Br)c3)[nH]2)cc1	38.3%	30.1%	48.9%	16.3%	71.4	24.3%	32.7%	22.4%	16.7%	14.3%	9.48% (active)	29.4%	66.9	33.6	67.3%	45.2	33.3%	-5.11% (active)	27.6%
COc1ccc(S(=O)(=O)n2c3ccccc3n3ncc(-c4nnc(C)o4)c23)cc1	67%	31.7%	38.3%	44.8%	76.1	45.7%	32.1%	-8.11% (active)	11.7%	24.1%	24.7%	45%	30.6	81.6	54.4%	34.4	0.366% (active)	27%	-25.1% (active)
CCOC(=O)C1=C(N)Oc2c(sc3c(C)cccc23)C1c1ccc(OC)cc1 (stereo not drawn)	22.9%	88.5%	39.7%	41.5%	110	34%	5.78% (active)	4.89% (active)	24.3%	29.4%	29.1%	46.6%	75.9	65.5	57.7%	27.9	11%	30%	30.8%
CC(C)C(=O)Nc1ccc(-c2nc(-c3cccc(OCCN4CCOCC4)c3)c(-c3ccnc(Br)c3)[nH]2)cc1	36.2%	77.2%	70.5%	12.4%	85.3	58.7%	44%	54.7%	29%	10.6%	-3.9% (active)	51.8%	75.2	60	73.6%	68.7	63.3%	-26% (active)	91.7%
C/C(=C(/c1ccccc1)c1ccc(N2C(=O)c3cccc4c(N5CCN(C)CC5)ccc(c34)C2=O)cc1)c1ccccc1	116%	62.4%	77.2%	66.9%	114	89.5%	86.7%	86.3%	58%	54.3%	-9.19% (active)	83%	91.9	56.6	106%	69	82.7%	97.9%	84.9%
COc1cc2oc(-c3ccc(O)cc3)cc(=O)c2c(O)c1-c1c(OC)cc(O)c2c(=O)cc(-c3ccc(O)cc3)oc12	51.9%	85.5%	15.8%	14.6%	75.3	49.4%	26.9%	83.9%	44.9%	32.6%	5.09% (active)	28.1%	101	67.8	37.5%	16.7	29.3%	17.5%	79.6%
Cc1ccc(/C=C(\C#N)n2nc3cccc(F)c3n2)cc1	95.5%	83.5%	95.3%	72.3%	90.8	79.7%	58.8%	56%	104%	102%	62.8%	94.2%	97.1	97	107%	–	84.4%	91.5%	86%
COc1cc2cc(Oc3ccc(NC(=O)Nc4ccc(F)c(C(F)(F)F)c4)cc3)c(C)nc2cc1OCCN1CCOCC1	14.8%	16.2%	11.6%	30.1%	35.1	9.37% (active)	25.8%	38.7%	5.44% (active)	0.0203% (active)	-15.2% (active)	13.8%	66.9	27.3	41.3%	32.7	13%	–	12%
CCOC(=O)NCCc1ccccc1	104%	111%	99.2%	76.3%	112	110%	86%	110%	116%	90.1%	74%	108%	112	121	106%	–	116%	105%	–
COc1cc(C2CC(c3ccc(SC)cc3)=NN2C(C)=O)cc(OC)c1OC (stereo not drawn)	65.5%	74.5%	91.4%	71.2%	86.2	89.3%	65.5%	68.1%	52.9%	43.2%	33.8%	80.3%	100	93.8	89%	53.8	21.7%	79.7%	24.4%
O=C(Nc1ccc(Cl)cc1F)c1cc(Cl)ccc1O	-28.3% (active)	5.1% (active)	-11% (active)	-14.6% (active)	15.6	-1.72% (active)	1.59% (active)	-51.8% (active)	15.8%	-42.4% (active)	-21.2% (active)	8.56% (active)	19.7	17.9	9.05% (active)	–	2.51% (active)	-13.9% (active)	–
CCOC(=O)c1sc2ncc(-c3ccc(OC)cc3)n2c1C	103%	94.8%	92.1%	79.3%	156	-100% (active)	96.3%	107%	94.6%	94.5%	104%	91.6%	105	97.5	78.7%	81.4	108%	94.1%	92.3%
C/C=C(\C)C(=O)N[C@H]1[C@@H](OC(C)=O)C[C@]2(C)C3CC[C@@]4(C)C(CC[C@@H]4C(C)N(C)C)C3CCC2[C@H]1O (stereo partly drawn)	97.2%	62.7%	75.3%	10.5%	65.5	67.9%	65.6%	85.8%	39.7%	65.6%	51%	78.6%	96.7	15.3	93.6%	66.4	74.9%	88.6%	67.9%
CCOC(=O)c1cn2ncnc(Oc3ccc(NC(=O)NCCN(CC)CC)c(Cl)c3)c2c1C	112%	77.2%	68.3%	57%	110	88.2%	68.8%	90.3%	35.5%	49.2%	-26.6% (active)	81%	80.8	90.3	92.1%	87.3	68.6%	–	77.6%
